PubChem BioAssay AID1159580 (chemical genetic matrix, 2015)
Several values for one entry are separate records, joined by “and”; a condition that tells them apart may be missing. Identical values can stand only once. The campaign covered roughly 5,500 compounds. About 2,000 (36%) were called active. About 18% were inconclusive and are not listed. Cut-off read from the data, not from the text of the source: active = normalized growth mostly below about 0.91 (no sharp cut-off); inconclusive = no clear call, values can overlap the other calls; inactive = mostly above about 0.92. This is one part of the list.

Test: chemical genetic growth profiling, strain panel (AID 1159580);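 note: tested at 20 µM; growth read once vehicle control cultures reached saturation at 30 °C; 1 = growth at the plate median or of vehicle wells; lower values mean less growth of the strain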
Conditions: growth OD

Measured: normalized growth

C=CCc1ccccc1OCC(O)CNC(C)C (stereo unspecified)
inactive: S. cerevisiae deletion strains, locus YJR066W, strain TOR1, stronger effect = lower value 0.924 | S. cerevisiae deletion strains, locus YJR075W, strain HOC1, stronger effect = lower value 1.01 and 1 | S. cerevisiae deletion strains, locus YKL009W, strain mrt4, stronger effect = lower value 1 | S. cerevisiae deletion strains, locus YKL068W, stronger effect = lower value 1.01 | S. cerevisiae deletion strains, locus YKL085W, strain MDH1 (second series), stronger effect = lower value 1.01 | S. cerevisiae deletion strains, locus YKL085W, strain MDH1, stronger effect = lower value 1.01 | S. cerevisiae deletion strains, locus YKL160W, strain elf1, stronger effect = lower value 1 | S. cerevisiae deletion strains, locus YKL190W, strain CNB1, stronger effect = lower value 1 | S. cerevisiae deletion strains, locus YKR001C, strain vps1, stronger effect = lower value 1.03 | S. cerevisiae deletion strains, locus YKR026C, strain gcn3, stronger effect = lower value 0.988 | S. cerevisiae deletion strains, locus YKR091W, strain srl3, stronger effect = lower value 0.997 | S. cerevisiae deletion strains, locus YLL001W, strain dnm1, stronger effect = lower value 1.01 | S. cerevisiae deletion strains, locus YLL026W, stronger effect = lower value 0.991 | S. cerevisiae deletion strains, locus YLL041C, strain sdh2, stronger effect = lower value 0.992 | S. cerevisiae deletion strains, locus YLR027C, strain aat2, stronger effect = lower value 0.99 | S. cerevisiae deletion strains, locus YLR039C, strain RIC1, stronger effect = lower value 1.06 | S. cerevisiae deletion strains, locus YLR058C, strain SHM2, stronger effect = lower value 1.01 | S. cerevisiae deletion strains, locus YLR102C, strain apc9, stronger effect = lower value 1.01 | S. cerevisiae deletion strains, locus YLR113W, strain HOG1, stronger effect = lower value 0.983 | S. cerevisiae deletion strains, locus YLR221C, strain rsa3, stronger effect = lower value 0.992 | S. cerevisiae deletion strains, locus YLR258W, strain gsy2, stronger effect = lower value 0.99 | S. cerevisiae deletion strains, locus YLR262C, strain YPT6 (second series), stronger effect = lower value 1.02 | S. cerevisiae deletion strains, locus YLR262C, strain YPT6, stronger effect = lower value 1.06 | S. cerevisiae deletion strains, locus YLR268W, strain sec22, stronger effect = lower value 1.03 | S. cerevisiae deletion strains, locus YLR320W, strain mms22, stronger effect = lower value 0.994 | S. cerevisiae deletion strains, locus YLR330W, strain CHS5, stronger effect = lower value 0.988 | S. cerevisiae deletion strains, locus YLR342W, strain FKS1 (second series), stronger effect = lower value 0.974 | S. cerevisiae deletion strains, locus YLR342W, strain FKS1, stronger effect = lower value 0.995 | S. cerevisiae deletion strains, locus YLR357W, strain rsc2, stronger effect = lower value 0.967 | S. cerevisiae deletion strains, locus YLR370C, strain arc18, stronger effect = lower value 1.01 | S. cerevisiae deletion strains, locus YLR371W, strain rom2, stronger effect = lower value 1.01 | S. cerevisiae deletion strains, locus YLR384C, strain iki3, stronger effect = lower value 0.997 | S. cerevisiae deletion strains, locus YLR418C, strain cdc73, stronger effect = lower value 1.04 | S. cerevisiae deletion strains, locus YML016C, strain PPZ1, stronger effect = lower value 1 | S. cerevisiae deletion strains, locus YML032C, strain rad52, stronger effect = lower value 1.01 | S. cerevisiae deletion strains, locus YML120C, strain ndi1, stronger effect = lower value 0.994 | S. cerevisiae deletion strains, locus YML124C, strain tub3, stronger effect = lower value 1.01 | S. cerevisiae deletion strains, locus YMR058W, strain fet3, stronger effect = lower value 1 | S. cerevisiae deletion strains, locus YMR078C, strain ctf18, stronger effect = lower value 1.01 | S. cerevisiae deletion strains, locus YMR125W, strain sto1, stronger effect = lower value 0.993 | S. cerevisiae deletion strains, locus YMR129W, stronger effect = lower value 1 | S. cerevisiae deletion strains, locus YMR205C, strain PFK2, stronger effect = lower value 0.98 | S. cerevisiae deletion strains, locus YMR223W, strain ubp8, stronger effect = lower value 1 | S. cerevisiae deletion strains, locus YMR231W, strain pep5, stronger effect = lower value 0.995 | S. cerevisiae deletion strains, locus YMR263W, strain SAP30, stronger effect = lower value 1.01 | S. cerevisiae deletion strains, locus YMR307W, strain GAS1, stronger effect = lower value 1.02 | S. cerevisiae deletion strains, locus YNL067W, strain RPL9B, stronger effect = lower value 1.01 | S. cerevisiae deletion strains, locus YNL071W, strain lat1, stronger effect = lower value 1 | S. cerevisiae deletion strains, locus YNL128W, strain TEP1, stronger effect = lower value 1.01 and 0.998 | S. cerevisiae deletion strains, locus YNL153C, strain GIM3, stronger effect = lower value 1 | S. cerevisiae deletion strains, locus YNL175C, strain NOP13, stronger effect = lower value 0.973 | S. cerevisiae deletion strains, locus YNL183C, strain NPR1, stronger effect = lower value 0.924 | S. cerevisiae deletion strains, locus YNL209W, strain ssb2, stronger effect = lower value 1.01 | S. cerevisiae deletion strains, locus YNL224C, strain SQS1, stronger effect = lower value 0.972 | S. cerevisiae deletion strains, locus YNL233W, strain BNI4, stronger effect = lower value 0.982 | S. cerevisiae deletion strains, locus YNL248C, strain rpa49, stronger effect = lower value 1.01 | S. cerevisiae deletion strains, locus YNL250W, strain rad50, stronger effect = lower value 1.01 | S. cerevisiae deletion strains, locus YNL271C, strain bni1, stronger effect = lower value 1.01 | S. cerevisiae deletion strains, locus YNL298W, strain CLA4, stronger effect = lower value 1.02 | S. cerevisiae deletion strains, locus YNL307C, strain MCK1, stronger effect = lower value 1.03 | S. cerevisiae deletion strains, locus YNL322C, strain KRE1 (second series), stronger effect = lower value 0.991 | S. cerevisiae deletion strains, locus YNL322C, strain KRE1, stronger effect = lower value 1 | S. cerevisiae deletion strains, locus YNR049C, strain mso1, stronger effect = lower value 0.988 | S. cerevisiae deletion strains, locus YNR052C, strain pop2, stronger effect = lower value 1.01 | S. cerevisiae deletion strains, locus YOL006C, strain TOP1, stronger effect = lower value 1.05 | S. cerevisiae deletion strains, locus YOL012C, strain htz1 0.911 | S. cerevisiae deletion strains, locus YOL147C, strain pex11, stronger effect = lower value 1.01 | S. cerevisiae deletion strains, locus YOR001W, strain rrp6, stronger effect = lower value 0.997 | S. cerevisiae deletion strains, locus YOR061W, strain CKA2, stronger effect = lower value 1.01 | S. cerevisiae deletion strains, locus YOR069W, strain VPS5, stronger effect = lower value 1.01 | S. cerevisiae deletion strains, locus YOR070C, strain gyp1, stronger effect = lower value 0.997 | S. cerevisiae deletion strains, locus YOR080W, strain dia2, stronger effect = lower value 0.993 | S. cerevisiae deletion strains, locus YOR083W, strain WHI5 (second series), stronger effect = lower value 0.978 | S. cerevisiae deletion strains, locus YOR083W, strain WHI5, stronger effect = lower value 1.01 | S. cerevisiae deletion strains, locus YOR106W, strain vam3, stronger effect = lower value 1.05 | S. cerevisiae deletion strains, locus YOR136W, strain idh2, stronger effect = lower value 1 | S. cerevisiae deletion strains, locus YOR144C, strain elg1, stronger effect = lower value 1 | S. cerevisiae deletion strains, locus YOR184W, strain ser1, stronger effect = lower value 1.03 | S. cerevisiae deletion strains, locus YOR231W, strain MKK1, stronger effect = lower value 0.983 | S. cerevisiae deletion strains, locus YOR265W, strain rbl2, stronger effect = lower value 1 | S. cerevisiae deletion strains, locus YOR270C, strain vph1, stronger effect = lower value 1.07 | S. cerevisiae deletion strains, locus YOR290C, strain snf2, stronger effect = lower value 0.923 | S. cerevisiae deletion strains, locus YOR316C, strain cot1, stronger effect = lower value 1.01 | S. cerevisiae deletion strains, locus YPL051W, strain arl3, stronger effect = lower value 1.01 | S. cerevisiae deletion strains, locus YPL055C, strain LGE1, stronger effect = lower value 1 | S. cerevisiae deletion strains, locus YPL078C, strain atp4, stronger effect = lower value 1.01 | S. cerevisiae deletion strains, locus YPL106C, strain sse1, stronger effect = lower value 0.987 | S. cerevisiae deletion strains, locus YPL240C, strain hsp82, stronger effect = lower value 1.01 | S. cerevisiae deletion strains, locus YPL241C, strain CIN2, stronger effect = lower value 0.997 | S. cerevisiae deletion strains, locus YPL256C, strain CLN2, stronger effect = lower value 0.981 | S. cerevisiae deletion strains, locus YPR119W, strain clb2, stronger effect = lower value 1.01 | S. cerevisiae deletion strains, locus YPR141C, strain kar3, stronger effect = lower value 1.02 | S. cerevisiae deletion strains, locus YPR163C, strain tif3, stronger effect = lower value 1.01 | S. cerevisiae deletion strains, locus YPR167C, strain met16, stronger effect = lower value 1.01 | S. cerevisiae deletion strains, strain wtn01, stronger effect = lower value 1.01 | S. cerevisiae strains, strain wild type, stronger effect = lower value 1
